Compound activity (PubChem)
Compounds with a hit are over-represented: about 0.93% of the library has one in this group of screens.
AGP1 TOR yeast: yeast TOR pathway AGP1-GFP modulation. S. cerevisiae AGP1-GFP multiplex flow cytometry, 3 h; GFP as percent of DMSO wells. GFP response vs DMSO, % at 10 µM. 0.02% of 320,000 active. AID 2066;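 active means GFP response relative to DMSO above a set limit, near screen average plus 3 SD, cut at about 150% in these data; inconclusive means fewer than 70 cells counted for the yeast strain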;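 further: median GFP channel fluorescence of the gated AGP1 strain per well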
CIT2 TOR yeast: modulators of TOR pathway CIT2-GFP in S. cerevisiae; AID 2029; S. cerevisiae CIT2-GFP strain, flow cytometry, 3 h; 100 means same as DMSO wells; 0.065% of 320,000 active; GFP response vs DMSO, % at 10 µM;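 active means GFP response relative to DMSO above a set limit, near the screen mean plus 3 SD, cut at about 150% in these data; inconclusive means Fewer than 70 cells measured for a yeast strain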;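 further: ratio of well median GFP fluorescence to mean of DMSO wells on the plate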
RPL19A-GFP yeast: yeast TOR pathway RPL19A-GFP modulation; S. cerevisiae RPL19A-GFP strain, flow cytometry, 3 h; active compounds read low; percent response vs DMSO, % at 10 µM; 0.3% of 330,000 active; AID 2025;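 active means percent response vs DMSO below 50%; inconclusive means fewer than 70 events counted for the yeast strain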;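 further: median channel GFP fluorescence of the barcoded RPL19A-GFP strain; ratio of sample median GFP to plate DMSO average so 100% = DMSO; lower means less RPL19A-GFP as with rapamycin TOR inhibition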
LAP4-GFP MLPCN: alters LAP4-GFP fluorescence in TOR pathway yeast screen; GFP response vs DMSO, % at 10 µM; 0.34% of 320,000 active; S. cerevisiae LAP4-GFP multiplex, flow cytometry GFP, 3 h; median GFP as percent of DMSO wells;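 active means GFP response vs DMSO above a set limit, about the screen mean plus 3 SD, cut at about 150% in these data; inconclusive means under 70 cell events counted for the yeast strain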
MEP2 TOR yeast: modulators of TOR pathway MEP2-GFP in S. cerevisiae; 0.51% of 330,000 active; GFP response vs DMSO, % at 10 µM; S. cerevisiae MEP2-GFP strain, flow cytometry GFP, 3 h; 100% = DMSO control level; AID 2016;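 active means GFP response versus DMSO above a set limit, roughly screen mean plus 3 SD, cut at about 180% in these data; inconclusive means fewer than 70 cells counted for a yeast strain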;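 further: median GFP fluorescence of the barcode-gated MEP2-GFP cells per well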
Starred values were filed as active, the others as inactive; ? = inconclusive; / = not tested or not shown; [ ] = dose if it differs, or a comment.

SMILES	AGP1 TOR yeast	CIT2 TOR yeast	RPL19A-GFP yeast	LAP4-GFP MLPCN	MEP2 TOR yeast
COC(=O)c1sc(-c2ccc(Cl)cc2)cc1NC(=O)/C=C/C(=O)O	?	?	43.3*[may fluoresce violet]	64.9	351.2*[may fluoresce violet]
CC1CCCN(C(=O)C2CCN(S(=O)(=O)c3cccc4nsnc34)CC2)C1 (stereo not given)	99.4	92.1	91.6	91.7	89.1
O=C(NCCc1ccc(Cl)cc1)C(=O)Nc1cc2c3c(c1)CC(=O)N3CCC2	99.3	95.3	87.7	102.0	86.9
CC(C)c1onc(C(=O)N(C)C2CCCCC2)c1[N+](=O)[O-]	101.0	107.2	100.9	95.4	103.6
Cc1cccc(N2CCN(c3ccc4cc(S(=O)(=O)N5CCCCC5)ccc4n3)CC2)c1C	17.4	?	27.3*[may fluoresce violet]	92.3	163.0
O=C(CCN1C(=O)S/C(=C/c2ccccc2)C1=O)Nc1ccc(O)c(C(=O)O)c1	?	?	17.2*[may fluoresce violet]	85.6	142.3
Cc1ccc(-n2c(=O)c(C#N)cc3c(=O)n4cccc(C)c4nc32)cc1	22.0	?	42.5*[may fluoresce violet]	83.2	150.1
CCC(C)NCCCOc1cc(Cl)ccc1Cl (stereo not given)	/	?	42.0*[may fluoresce violet]	123.6	609.1*[may fluoresce violet]
Cc1c(O)ccc(C(=O)CN2CCN(c3ccc(F)cc3)CC2)c1O	?	77.9	37.7*	75.5	167.6
Cc1ccc(S(=O)(=O)Nc2c(C)nc3nc(C)[nH]n3c2=O)c(C)c1	90.0	93.0	91.5	87.0	99.9
O=C(ONC1=NCCCCC1)c1c(F)cccc1F	74.2	112.9	99.6	114.7	96.2
COCCCn1c(C(=O)NCCN2CCOCC2)cc2c(=O)n3ccccc3nc21	97.5	94.7	?	104.0	?
CCCCNc1c(-c2ccc(SC3CCCCC3)cc2)nc2ccccn12	84.3	72.4	87.5	148.6	91.3
CC(C)(Oc1ccc(Cl)cc1)C(=O)NCc1ccc(S(N)(=O)=O)cc1	16.4	?	52.0	68.3	243.8*[may fluoresce violet]
CC(=O)c1sc(C(C)(C)C)cc1NC(=O)CCC(=O)O	104.3	102.6	97.9	109.0	97.9
COc1cc2c(cc1OC)C(c1cccs1)N(C(=O)c1ccc(S(=O)(=O)N(C)C)cc1)CC2 (stereo not given)	100.8	102.7	98.4	102.2	99.8
S=c1[nH]nc(NCCCN2CCOCC2)s1	30.7	103.6	51.5	103.5	327.4*
COc1ccccc1C(=O)NCCC(=O)NCC(C)(C)N1CCOCC1	105.8	97.7	101.0	95.1	98.5
CC12CC3(C)CC(C)(C1)CC(C(=O)NCc1cccnc1)(C2)C3	103.8	102.5	105.7	95.3	109.8
C=C1SC(Nc2c(C)cccc2C)=NC12CCCCC2	19.1	?	58.1	95.9	651.0*[may fluoresce violet]
Cc1noc(C)c1S(=O)(=O)Nc1ccc(C#N)cc1	117.7	155.6*[may fluoresce green]	91.6	103.1	105.7
COc1ccc(-c2c(-c3ccccc3)n(C)c3ccccc23)cc1	109.3	104.1	104.1	104.4	102.4
O=C(Nc1ccccc1F)c1oc2ccccc2c1NC(=O)C1CC1	?	?	43.1*[may fluoresce violet]	103.5	308.5*[may fluoresce violet]
O=C(OCc1ccc(F)cc1)c1ccc2c(c1)-c1ccccc1C2=O	/	?	43.3*[may fluoresce violet]	95.7	263.1*[may fluoresce violet]
O=C(Nc1cccc(-c2csc(Nc3cccc(C(F)(F)F)c3)n2)c1)c1ccccc1	92.8	106.7	102.2	140.7	100.4
SMILES	AGP1 TOR yeast	CIT2 TOR yeast	RPL19A-GFP yeast	LAP4-GFP MLPCN	MEP2 TOR yeast
CCCCOc1ccc(C(=O)N2CCN(c3ccc(N4CCOCC4)nn3)CC2)cc1	68.0	69.9	77.5	157.5*	79.0
COc1ccc(C(C(=O)NC(C)(C)C)N(C(=O)CCC(=O)Nc2cc(C)on2)c2ccc(C)c(C)c2)cc1 (stereo not given)	?	?	56.8	86.4	319.2*[may fluoresce violet]
COc1ccc(C2N(c3ccc(Cl)cc3)N=C(C(C)=O)N(C)N2C(C)=O)cc1 (stereo not given)	108.2	119.5	81.2	142.7	240.3*
Cc1cccc(NC(=O)C(=O)NCC2CCCN2S(=O)(=O)c2ccccc2)c1 (stereo not given)	110.5	82.1	97.8	106.0	100.1
Cc1cc(=O)[nH]c(-n2nc(C)cc2C)n1	90.9	91.8	99.8	173.0*	93.5
Cc1cc2oc(=O)cc(CN3CCCCC3C)c2c(C)c1Cl (stereo not given)	84.6	90.7	100.2	98.5	98.9
COC(=O)c1cc(C(=O)c2cc(Cl)ccc2O)coc1=N	96.2	96.7	86.5	88.4	89.8
Cc1cccc(C(=O)N=c2c(C#N)cc3c(=O)n4cccc(C)c4nc3n2Cc2ccco2)c1	?	?	17.4*[may fluoresce violet]	82.9	293.8*[may fluoresce violet]
COc1cccc(NC(=O)Nc2ccc3c(c2)nnn3C)c1	24.5	97.8	60.5	88.5	184.3*
Cc1cccc(SCC(=O)Nc2ccc3c(c2)OCCO3)c1	122.3	174.4*[may fluoresce green]	96.1	111.3	109.4
O=C(Nc1nccs1)C(c1ccccc1)N1CCCCC1 (stereo not given)	101.5	105.6	96.5	112.4	186.4*
O=C(CSc1cccc[n+]1[O-])N1CCCCCC1	91.3	96.5	102.8	90.3	99.2
Cc1ccc(C)c(-n2c(Cc3cc(=O)[nH]c(=O)[nH]3)nnc2SCC(=O)NCc2ccco2)c1	90.2	104.1	95.7	97.4	97.1
Cc1ccc(NC(=O)COc2ccc(Br)cc2C)cc1	94.8	96.4	103.6	132.3	243.4*
O=C(ONC1=NCCCCC1)c1ccc(Cl)cc1	43.5	?	/	179.4*[may fluoresce violet]	350.8*[may fluoresce violet]
CCc1ccccc1OCc1nnc(N)s1	104.8	84.2	79.2	183.3*	106.3
Cc1ccc(C(=O)N/C(=C\c2cn(C)c3ccccc23)C(=O)NCCCN2CCOCC2)cc1	?	?	40.4*[may fluoresce violet]	46.4	259.6*[may fluoresce violet]
Cc1nonc1C1CCCN1Cc1nc(-c2ccccc2Cl)oc1C (stereo not given)	102.7	94.1	94.2	102.5	89.8
O=C(/C=C/c1ccccc1)NC(=S)NNC(=O)c1ccco1	95.7	109.8	92.7	126.1	104.8
O=C(NCCc1ccc(F)cc1)C(=O)Nc1cc2c3c(c1)CC(=O)N3CCC2	?	?	46.0*[may fluoresce violet]	66.5	118.0
C[C@]12C[C@H](O)[C@@H]3c4ccc(O)cc4CCC3[C@@H]1CCC2=O (stereo not given in full)	100.9	103.6	96.5	103.5	112.0
CC(C)(C)c1cc(NCc2ccccn2)n2ncc(-c3ccc(Cl)cc3)c2n1	100.4	81.1	97.8	110.4	103.0
CCN(CC)C(=O)Cn1cc(S(=O)(=O)CC(=O)Nc2ccc3c(c2)OCCO3)c2ccccc21	97.9	93.5	97.2	90.8	96.3
N#Cc1ccc(/C=C/C(=O)c2cccnc2)cc1	89.8	95.6	94.2	105.1	86.6
C1CCc2c(nc3nnnn3c2NCC2CC2)C1	103.0	94.5	93.3	102.2	98.7
CC1(C)CCC[C@@]2(C)CC=C(C(=O)O)[C@@H]3C[C@]312	?	?	14.5*[may fluoresce violet]	94.9	480.2*[may fluoresce violet]
CNC(=O)C(=O)NCC1CCCN1S(=O)(=O)c1cccs1 (stereo not given)	114.2	108.6	105.3	107.1	105.8
